Compound activity from PubChem.
Methyltransferases: Primary Screen for Target Class Profiling of Small Molecule Inhibitors of Methyltransferases; purified enzyme, MTase-Glo SAH luminescence; hits give low values; calls only at 40 µM; actives 3.9% (n = 25,000); AID 1745853, 2022; call rule not given here
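Each enzyme was assayed with SAM and its substrate. SAH formation detected by MTase-Glo luminescence; single-point 40 uM screen[…].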
Each line names hits and unclear results; the compound was inactive in the other large screens. This is one part of a sample in which hits are shown more often than they occur.

CSc1ccc2c(c1)C(N1CCN(C)CC1)Cc1ccccc1S2 (configuration not stated)	Methyltransferases active
COc1cc(COC2OC(CO)C(O)C(O)C2O)cc(OC)c1O (configuration not stated)	none
NC(Cc1cccc(-c2ccccc2CP(=O)(O)O)c1)C(=O)O (configuration not stated)	none
CCCCOc1ccccc1-c1cc2n(n1)CC(C)(C(=O)NC1CCCCCC1)N(CC)C2=O (configuration not stated)	none
Cc1ccc(C(=O)Nc2ccc(S(=O)(=O)O)c3cc(S(=O)(=O)O)cc(S(=O)(=O)O)c23)cc1NC(=O)c1cccc(NC(=O)Nc2cccc(C(=O)Nc3cc(C(=O)Nc4ccc(S(=O)(=O)O)c5cc(S(=O)(=O)O)cc(S(=O)(=O)O)c45)ccc3C)c2)c1	Methyltransferases active
CC(=O)N1CCN(C(=O)c2ccc3oc(-c4ccccn4)nc3c2)CC1	none
CC(C)(O)CCc1cccc(C(=O)NCCCc2ccccn2)c1	none
O=C(Nc1ccc(F)c(Cl)c1)c1cnc(-c2ccccc2)nc1-c1ccncc1	none
COc1ccccc1CNc1nc2c(S(=O)(=O)c3ccc(C)cc3)nnn2c2ccccc12	none
C=C1C(=O)O[C@@H]2/C=C(\C)CC/C=C(/C=O)[C@H](OC)[C@@H](OC(=O)C(C)C)[C@@H]12	none
CCN1C(=O)c2c(C(=O)NCCc3ccc(OC)c(OC)c3)ncn2CC1(C)C(=O)NC1CCCC1 (configuration not stated)	none
CCC1c2ccc(C)n2CCN1C(=O)NCc1cccc(OC)c1 (configuration not stated)	none
CCCn1c(=O)c2ccc(C(=O)NC(C)CC)cc2n2c(=O)n(Cc3ccccc3Cl)nc12 (configuration not stated)	none
c1ccc(-c2oc3ncnc(NC[C@@H]4CCCO4)c3c2-c2ccccc2)cc1	Methyltransferases active
COc1ccc(NC(=O)CSc2nnc3n(Cc4ccccc4)c(=O)c4ccccc4n23)cc1	none
CC(C)Cn1c(=O)c2ccc(C(=O)NC3CCCC3)cc2n2c(=O)n(CC(=O)NC(C)(C)C)nc12	none
CCCn1c(=O)c2ccc(C(=O)NC(C)CC)cc2n2c(SCC(=O)Nc3ccc(C)cc3C)nnc12 (configuration not stated)	none
CC(CCc1ccccc1)NC(=O)CCn1ccc2cc(S(=O)(=O)N3CCCC3)ccc21 (configuration not stated)	none
CC(=O)NC(Cc1c[nH]c2ccccc(=O)c12)C(=O)O (configuration not stated)	Methyltransferases active
CCOc1ccccc1NC(=O)N1CCn2c(C)ccc2C1C(C)C (configuration not stated)	none
O=C(O)CCc1ccc(NCc2cccc3c2CCCN3CCOc2ccccc2)cc1F	Methyltransferases active
Cc1ccc(C)c(N2CCN(S(=O)(=O)c3ccc4[nH]c(=O)[nH]c4c3)CC2)c1	none
Cc1cccc(NC(=O)N2CCn3cccc3C2C)c1 (configuration not stated)	none
CC(C(=O)NCc1cccnc1)n1ccc2cc(S(=O)(=O)N3CCCC3)ccc21 (configuration not stated)	none
COc1cccc(NC(=O)N2CCn3cccc3C2C(C)C)c1 (configuration not stated)	none
CCOc1ccc(N2C(=O)c3cc4ccccc4n3CC2(C)C(=O)NC2CCCCCC2)cc1 (configuration not stated)	none
COc1ccc(CN2C(=O)c3cc(-c4cccs4)nn3CC2(C)C(=O)NC2CCCCC2)cc1 (configuration not stated)	none
COc1cc2ncnc(Nc3cccc(O)c3)c2cc1OC	none
Nc1ncnc2c1c(-c1cnc3[nH]ccc3c1)nn2C1CCCC1	Methyltransferases active
COc1ccc(Cl)cc1NC(=O)N1CCn2cccc2C1C(C)C (configuration not stated)	none
O=c1[nH]c(=S)[nH]c(-c2ccccc2)c1Cc1c(O)ccc2ccccc12	Methyltransferases active
CCCCN1C(=O)c2ccccc2C(C(=O)NC2CC2)C12CCCCC2 (configuration not stated)	none
CC(=O)OC/C(=C/C(=O)O)CC[C@@H]1C(CO)=CC[C@@H]2C(C)(C)CCC[C@@]12C	Methyltransferases active
Cc1ccc(CN2C(=O)c3cc(-c4ccco4)nn3CC2(C)C(=O)NC2CCCCC2)cc1 (configuration not stated)	none
COC(=O)c1ccc2c(=O)[nH]c3c(C(=O)NCc4ccc5c(c4)OCO5)sc(=S)n3c2c1	none
Cn1c(=O)c2ccc(C(=O)NC3CCCC3)cc2n2c(=O)n(Cc3c(F)cccc3Cl)nc12	none
C=C1C(=O)O[C@@H]2C3=C(C)CCC[C@]3(C)CC[C@@]12O	Methyltransferases active
CC1CCN(C(=O)CCc2nnc3n(Cc4ccc(Cl)cc4)c(=O)c4ccccc4n23)CC1	none
COc1c2c(c(C)c3c1C(=O)OC3)O[C@@]1(C)CC(O)C(C(C)(C)O)[C@](C)(CCC(=O)O)[C@H]1C2 (some centres not stated)	none
CCC(C)NC(=O)c1ccc2c(=O)n(Cc3ccccc3)c3nn(Cc4cccc(OC)c4)c(=O)n3c2c1 (configuration not stated)	none
O=C(/C=C/c1ccc(O)cc1)OC[C@H]1O[C@@H](O/C(=C\c2ccccc2)C(=O)O)[C@H](O)[C@@H](O)[C@@H]1O	none
CC1(C)CC[C@]2(C(=O)O[C@@H]3O[C@H](CO)[C@@H](O)[C@H](O)[C@H]3O)CC[C@]3(C)C(=CCC4[C@@]5(C)C[C@@H](O)[C@H](O)[C@@](C)(CO)C5[C@H](O)C[C@]43C)C2[C@@H]1O (some centres not stated)	Methyltransferases active
CCc1ccc(NC(=O)c2cc3n(n2)CC(C)(C(=O)NC2CCCCCC2)N(C)C3=O)cc1 (configuration not stated)	none
Cc1cc2c(cc3n2CC(C)(C(=O)NC2CCCCCC2)N(CCCc2ccccc2)C3=O)o1 (configuration not stated)	none
CC1(C(=O)NC2CCCCC2)Cn2nc(-c3cccs3)cc2C(=O)N1CCc1ccc(Cl)cc1 (configuration not stated)	none
CCCn1c(=O)c2ccc(C(=O)NC(C)CC)cc2n2c(SCC(=O)c3ccc(C)cc3)nnc12 (configuration not stated)	none
CCCN1C(=O)c2c(C(=O)NCc3cccc(C)c3)ncn2CC1(C)C(=O)NCCC(C)C (configuration not stated)	none
Cc1cccc(-c2nnc3n(CCc4ccccc4)c(=O)c4ccccc4n23)c1	Methyltransferases active
CC(C)Oc1ccc(CN2C(=O)c3cc(C(C)(C)C)nn3CC2(C)C(=O)NC2CCCCC2)cc1 (configuration not stated)	none
COC(=O)c1cc2n(n1)CC(C)(C(=O)NC1CCCCC1)N(Cc1ccc(OC(C)C)cc1)C2=O (configuration not stated)	none
O=C(/C=C/c1ccc(O)cc1)OC[C@H]1O[C@H](O[C@@]2(CO)O[C@@H](CO)[C@H](O)[C@H]2O)[C@H](O)[C@@H](O)[C@@H]1O	none
Cc1nc([C@](C)(O)CO)sc1-c1cnc(N)c(O[C@H](C)c2cc(F)ccc2-n2nccn2)c1	Methyltransferases active
O=C(Nc1ccccc1Cl)c1cnc2ccc(C3CCNCC3)cn12	none
Cc1ccc(CCNC(=O)c2cc3n(n2)CC(C)(C(=O)NCc2ccc(F)cc2)N(C)C3=O)cc1 (configuration not stated)	none
CC(=O)Nc1c2n(c3ccccc13)CC(C)(C(=O)NC1CCCCC1)N(Cc1ccccc1C)C2=O (configuration not stated)	none
CC(C)NC(=O)N1Cc2c(sc3c2CCCC3)-n2cccc2C1c1ccccc1 (configuration not stated)	none
COc1ccccc1CN1C(=O)c2cc3sccc3n2CC1(C)C(=O)NC1CCCC1 (configuration not stated)	none
COc1ccc(OC)c(NC(=O)N2Cc3c(sc4c3CCCC4)-n3cccc3C2c2ccc(F)cc2)c1 (configuration not stated)	none
O=C(CCc1nnc2n(CCc3ccccc3)c(=O)c3ccccc3n12)N1CCN(c2ncccn2)CC1	none
Clc1ccc(C(c2ccc(Cl)cc2)n2cc[n+](CC(OCc3ccc(Cl)cc3Cl)c3ccc(Cl)cc3Cl)c2)cc1 (configuration not stated)	Methyltransferases active
